For 91 molecules, inhibition results are on record in PubChem BioAssay AID652257 (The Scripps Research Institute Molecular Screening Center, 2013).

SMILES strings stand for the structures. Out of some 370,000 compounds screened, about 4,800 (1.3%) were called active.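 The calls were made as follows: active = inhibition above about 21% made by adding two undisclosed values (limit read from the data); inactive = the rest.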 This excerpt belongs to a sample that is enriched for actives.

The target of this test is Protein arginine N-methyltransferase 1 (Homo sapiens) (UniProt Q99873). As to the kind of experiment: human PRMT1 activity-probe blockers – biochemical, fluorescence polarization, primary screen (AID 652257). As to conditions: recombinant PRMT1, activity-based probe fluorescence polarization; at 2.79 µM; stronger effect = higher value. For orientation: Fluorescence polarisation rises when a labelled molecule tumbles more slowly, as on binding a larger partner.
Protein arginine N-methyltransferase 1 (Homo sapiens), sequence (Q99873 whole entry, looked up): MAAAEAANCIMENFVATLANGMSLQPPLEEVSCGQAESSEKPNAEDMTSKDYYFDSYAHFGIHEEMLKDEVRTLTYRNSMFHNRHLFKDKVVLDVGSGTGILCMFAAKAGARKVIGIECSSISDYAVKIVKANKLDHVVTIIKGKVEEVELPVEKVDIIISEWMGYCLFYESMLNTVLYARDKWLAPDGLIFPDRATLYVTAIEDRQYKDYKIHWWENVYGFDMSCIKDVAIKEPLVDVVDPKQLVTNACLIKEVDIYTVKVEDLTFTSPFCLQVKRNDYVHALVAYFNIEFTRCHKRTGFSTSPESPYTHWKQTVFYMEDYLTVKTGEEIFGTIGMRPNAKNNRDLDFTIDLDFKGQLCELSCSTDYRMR
For `Cc1c(NS(=O)(=O)c2cc(C(=O)NCCc3ccc(F)cc3)cc(Cl)c2Cl)c(=O)n(-c2ccccc2)n1C`, the inhibition – broadly, the change of the read-out against control, counted positive when it falls – was -3.45% (inactive). As to `CCN(C(=O)[C@@H](C1CC1)[C@@H](O)c1ccc2ccccc2c1)c1ccccc1`, the inhibition was -0.98% (inactive). For `COc1cccc(CNC(=O)CNS(=O)(=O)c2ccc3nc(C)sc3c2)c1OC`, the inhibition is -2.5% (inactive).

As to `CCCCn1c(N)c(N(CCOC)C(=O)c2oc3ccc(OC)cc3c2C)c(=O)[nH]c1=O`, the inhibition is -1% (inactive).

With `CCN(C(=O)CSc1cccc[n+]1[O-])c1ccccc1`, the inhibition is -2.83% (inactive). The value for `O=C(CC1CCCCC1)NCc1ccco1` was -1.65% (inactive); that for `CC(C)N1CCCCC(NC(=O)c2ccc3ccccc3c2)C1=O` (stereo unspecified) was 1.16% (inactive); that for `CC(C)NC(=O)NNc1c(Cl)cncc1Cl` was -2.84% (inactive). The value for `S=c1ccc2ccccc2[nH]1` was 41.1% (active).

Take `O=C(O)CCN1C(=O)CC2(CCCCC2)C1=O`: the inhibition is 0.48% (inactive). For `O=C(NC1CCCCN(Cc2ccc(Cl)cc2)C1=O)c1ccc(Br)cc1` (stereo unspecified), the inhibition is -6.45% (inactive).

For the molecule `Cc1cccc(C)c1NC(=O)C(Cl)C(=O)c1ccccc1` (stereo unspecified), the inhibition is 32% (active).

In the case of `CC1CCC(NS(=O)(=O)c2ccc3c(c2)CC(=O)N3)CC1` (stereo unspecified), the inhibition is 2.71% (inactive). Consider `C=CCN1C(=O)[C@@H](CC(=O)NCCCCc2ccccc2)[C@]2(C(=O)OCC)CCCCC/C=C/12`, for which the inhibition was 1.83% (inactive). Regarding `O=C(CNS(=O)(=O)c1ccccc1)NCC(=O)OCc1ccccc1F`, the inhibition is 1.67% (inactive).

With `O=C(CN1CCN(c2ccc(O)cc2)CC1)NC1CCCc2ccccc21` (stereo unspecified), the inhibition was 26.1% (active). The same measure for `CCOc1ccc(-c2n[nH]c(=S)n2/N=C/c2cc3c(cc2[N+](=O)[O-])OCO3)cc1`: -0.65% (inactive); for `COc1ccc([C@H]2N[C@]3(CCCN(CC4CCCCC4)C3=O)[C@H]3C(=O)N(C)C(=O)[C@@H]23)cc1`: 5.33% (inactive); for `CCn1c(C(O)c2cc(OC)ccc2OC)nc2ccccc21` (stereo unspecified): -3.51% (inactive). `COc1ccc(NC(=O)C2C3CCC(O3)C2C(=O)O)cc1OC` (stereo unspecified): the inhibition was 1.91% (inactive). The same measure for `O=C(CCS(=O)(=O)c1ccccc1)Nc1ccc(Cl)c(Cl)c1`: 1.21% (inactive).

For `COc1ccccc1-n1c(SCC(=O)Nc2ccc(Cl)cc2)nc(O)c(Cc2ccccc2)c1=O`, the inhibition is 34.5% (active). The same measure for `COc1ccc(CCNC(=O)CSc2nc3c([nH]2)c(=O)n(C)c(=O)n3C)cc1`: 1.93% (inactive). `CCc1c(C)nc(N)n2c(SCC(=O)NC3CCCCC3)nnc12`: the inhibition was -2.99% (inactive). On to `O=C(CSc1nc2ccccc2s1)NN=Cc1ccc(O)cc1O`, for which the inhibition is -0.64% (inactive).

On to `CCOC(=O)Nc1ccc(S(=O)(=O)N(C)C(C)C)cc1`, for which the inhibition is 1.03% (inactive). The same measure for `C=CCNC(=S)NNC(=O)COc1c(Cl)cc(Cl)cc1Cl`: 1.94% (inactive); for `CCC(c1nnnn1Cc1ccco1)N(Cc1cc2cc(OC)ccc2[nH]c1=O)C1CCCCC1` (stereo unspecified): 35.9% (active); for `O=C(Cn1c(N2CCN(C/C=C/c3ccccc3)CC2)nc2ccccc21)c1ccccc1`: 0.25% (inactive). Regarding `O=C1/C(=C/c2cccs2)SC(=S)N1C1CCS(=O)(=O)C1` (stereo unspecified), the inhibition is 0.87% (inactive). For `Cc1ccccc1S(=O)(=O)NC(=O)C1(C)CCN1C(=O)C1(c2ccccc2)CCCC1` (stereo unspecified), the inhibition is 0.03% (inactive). As for `CC1CN(Cc2ccco2)C(=S)N(c2ccccc2)C1=O` (stereo unspecified), the inhibition is 6.21% (inactive). As for `CCOCc1c(C(=O)N2CCN(Cc3ccc(Br)s3)CC2)oc2ccccc12`, the inhibition was -1.1% (inactive). In the case of `CN(C)c1ccc(N/C=C/C(=O)C(F)(F)F)cc1`, the inhibition was 36.9% (active). The value for `COC(=O)/C=C\C(=O)Nc1cccc([N+](=O)[O-])c1` was 91.7% (active); that for `Cc1ccc(S(=O)(=O)NC(=O)N2CCCC(C)(C)C2)cc1` was -1.8% (inactive). The value for `COc1cc(NC(=O)C2CCCN(S(=O)(=O)c3ccc(C(C)(C)C)cc3)C2)cc(OC)c1` (stereo unspecified) was -5.91% (inactive); that for `COc1cc(C(=O)N/C(=C\c2cn(C)c3ccccc23)C(=O)N2CCOCC2)cc(OC)c1OC` was 4.22% (inactive). The same measure for `Cc1cc2nc(-c3ccc(F)cc3)c(Cc3ccsc3)n2c(C)c1Br`: 1.03% (inactive); for `C[C@@H]1ON(C)[C@H]2C[C@H]3c4[nH]c5cccc(-c6ccc7c(c6)OCO7)c5c4CCN3C[C@@H]12`: -2.89% (inactive).

`COc1ccc(NC2=CC(=S)NC(C)(C)C2)cc1`: the inhibition was 33.8% (active). As for `COC(=O)[C@@]1(Sc2ccc(C)cc2)CC(=O)N(c2cccc(SC)c2)[C@@H]1c1ccccc1`, the inhibition was 4.3% (inactive).

`O=C(NCc1cccs1)C1CCCN(S(=O)(=O)c2ccc([N+](=O)[O-])cc2)C1` (stereo unspecified): the inhibition is 0.46% (inactive). The value for `COc1ccc(CN2C(=O)C(CC(=O)NCCCCc3ccccc3)CC(C(=O)N3CCOCC3)=C2C)cc1` (stereo unspecified) was -9.04% (inactive); that for `Cc1ccc(-n2nc(-c3ccco3)cc2C(=O)NCc2cccnc2)cc1` was 35.6% (active). The value for `COC(=O)c1cccc(Cn2ccc3ccc(-c4ccc5ccn(C(=O)C6CCCCC6)c5c4)cc32)c1` was 3.39% (inactive); that for `O=C(CSc1nnc(-c2ccccc2)n1Cc1ccco1)Nc1ccccc1-c1ccccc1` was 12.6% (inactive).

As for `N#Cc1ccccc1-n1c(N)c(C(=O)N2CCCC2)sc1=S`, the inhibition is 12.5% (inactive). With `CN=C1SC(C(=O)O)CC(=O)N1C` (stereo unspecified), the inhibition is 0.87% (inactive). For `COC(=O)[C@]1(C#N)CC(=O)N(CC2CCCCC2)[C@@H]1c1ccccc1`, the inhibition is -3.09% (inactive). The value for `O=C(C1CCCN1S(=O)(=O)c1ccccc1)N1CCc2ccccc2C1` (stereo unspecified) was -6.97% (inactive); that for `COc1cc(/C=C2/C(=O)NN(c3ccc(F)cc3)C2=O)cc([N+](=O)[O-])c1O` was 22.9% (active); that for `Cc1ccc2nc(SCc3nnc(-c4ccccc4[N+](=O)[O-])o3)c(C#N)cc2c1` was -0.9% (inactive).

For `CC(c1ccc(N)cc1)c1cn(C)c2ccccc12` (stereo unspecified), the inhibition was -3.45% (inactive). For the molecule `CC(=O)N1CCCc2cc(S(=O)(=O)N3CCCC(C(=O)N4CCN(c5cccc(Cl)c5)CC4)C3)ccc21` (stereo unspecified), the inhibition was -1.42% (inactive). For the molecule `CN[C@H]1C[C@H]2c3[nH]c4c(-c5ccccc5)cccc4c3CCN2C(=O)[C@H]1[C@H](C)O`, the inhibition was 6.14% (inactive). The same measure for `CCc1n[nH]c(=S)n1/N=C/c1c[nH]c2ccc(Br)cc12`: 29.8% (active); for `COc1ccc(OC)c(C(O)c2nc3ccccc3n2C)c1` (stereo unspecified): 5.63% (inactive); for `CCOC(=O)c1ccc(N2C(=O)CC(N(C)Cc3ccccc3)C2=O)cc1` (stereo unspecified): 1.83% (inactive). The value for `CN(C(=O)CN1CCN(c2cc(-c3ccc(OCc4ccccc4)cc3)ncn2)CC1)c1ccccc1` was -1.91% (inactive); that for `Cc1cc(C)c(/C=C2\C(=O)Nc3ccccc32)[nH]1` was 64.8% (active). The value for `O=C1C(=O)N(Cc2ccc(-c3ccsc3)cc2)c2ccc(OC(F)(F)F)cc21` was -4.19% (inactive); that for `CN(C)C(=S)N=c1ssc(=S)n1Cc1ccco1` was 27% (active).

`Cc1ccccc1NC(=O)CSC(=O)c1ccccc1`: the inhibition is 24.5% (active). The same measure for `COc1ccc(Cl)cc1C(=O)NNC(=S)NC(=O)/C=C/c1ccco1`: -3.9% (inactive); for `O=C(O)/C=C/C(=O)NNc1ccc([N+](=O)[O-])cc1`: 59% (active); for `CC1CC1C(=O)OCC(=O)Nc1cccc(F)c1` (stereo unspecified): 2.32% (inactive). The value for `O=C(CN1CCc2ccccc21)NC(c1ccccc1)c1ccccc1` was -3.28% (inactive); that for `Cc1ccc(C2=CCN(C)C(=O)N2c2ccc(Cl)cc2)cc1` was 1.54% (inactive). In the case of `Cc1[nH]c2ccccc2c1C(=O)C(C)Sc1nnc(C2CC2)o1` (stereo unspecified), the inhibition is 2.13% (inactive).

Take `COc1cc(Cl)cc(C2NC(=O)NC(C)=C2C(=O)NCc2ccccc2)c1O` (stereo unspecified): the inhibition is 0.85% (inactive). The value for `COc1ccc2[nH]c(=O)c(CN(CC3CCCO3)C(=O)Nc3ccccc3)cc2c1` (stereo unspecified) was -3.84% (inactive); that for `CCOC(=O)N1C(=O)C[C@](Sc2ccc(C)cc2)(C(=O)OC)[C@H]1c1ccccc1` was 53.6% (active); that for `O=C(CSc1n[nH]c(-c2cccnc2)n1)Nc1ccnc2ccccc12` was -1.69% (inactive). The same measure for `CCOC(=O)c1ccc(N2C(=O)CC(N3CCC(C(=O)OCC)CC3)C2=O)cc1` (stereo unspecified): 53.2% (active). The same measure for `CN1[C@H](Cc2ccccc2)COc2cccc(N3CCSCC3)c2S1(=O)=O`: 6.45% (inactive); for `CCN(CC)S(=O)(=O)c1cccc(NC(=O)c2ccc(S(=O)(=O)N3CCCC3)cc2)c1`: 2.8% (inactive); for `CC(C)(C)NC(=O)COc1ccc(CNc2ccc3[nH]c(=O)[nH]c3c2)cc1`: 35.9% (active). On to `COc1ccc(C(=O)NC(=O)CSc2nnc(-c3ccco3)n2-c2ccccc2)cc1`, for which the inhibition was 4.1% (inactive).

For `COCC(=O)N[C@@H]1C[C@@H]2O[C@@H](CO)CC[C@@H]2O[C@@H]1CCc1ccc(-c2ccccc2)cc1`, the inhibition was 0.28% (inactive). Take `COc1ccc(S[C@]2(C(=O)N(C)C)CC(=O)N(c3ccc(OC)cc3)[C@@H]2c2ccc(OC)cc2)cc1`: the inhibition is -1.57% (inactive). For the molecule `COc1ccccc1CCNC(=O)C1CCN(c2nc(C)cc(C)n2)CC1`, the inhibition is 1.67% (inactive). The value for `CC(NC(=S)NC1CCCCC1)C(c1ccccc1)N1CCOCC1` (stereo unspecified) was 0.42% (inactive). The same measure for `Cc1ccccc1NC(=O)Cn1nnc(-c2ccccc2F)n1`: -2.95% (inactive). On to `COC(=O)C[C@@H]1CC[C@H]2[C@@H](COc3ccc(NS(=O)(=O)CC(F)(F)F)cc3C(=O)N2C)O1`, for which the inhibition is 4.04% (inactive).

On to `Cc1ccc(NC(=O)CSc2nn3c(=O)c(C)nnc3s2)cc1Cl`, for which the inhibition is 1.57% (inactive).

`O=C(NCc1ccc(Cl)cc1)C1CCCN(c2nc3ccccc3o2)C1` (stereo unspecified): the inhibition is 4.6% (inactive). The same measure for `COC(=O)C12C=C3CC(c4ccccc4)=C3C(=O)N1Cc1[nH]c3ccccc3c1C2` (stereo unspecified): -2.05% (inactive); for `COc1ccc(-n2c(SCC(=O)Nc3ccccc3-c3ccccc3)nnc2-c2cccnc2)cc1`: -3.53% (inactive). The value for `O=C1Nc2ccccc2OC1CC(=O)N1CCCCCCC1` (stereo unspecified) was 1.11% (inactive). Take `Cc1c(NC(=S)NCc2ccc(F)cc2)cccc1[N+](=O)[O-]`: the inhibition is 4.29% (inactive).
